# Source: PubChem BioAssay AID624273 (Broad Institute, 2012)
# Screen size: about 1,000 compounds; about 230 (23%) were called active. About 1% were inconclusive and are not listed. No rule for the calls is given here. The list shows a part of the results. Measured potencies and affinities stand elsewhere.
# Biological target: Long-chain-fatty-acid--AMP ligase FadD28 (Mycobacterium tuberculosis (strain ATCC 25618 / H37Rv)) (UniProt P9WQ59)
# Experiment: inhibitors of FadD28 bisubstrate probe binding, dose response, biochemical, fluorescence polarization, cherry-pick (AID 624273)
# Details: series mostly up to 50 µM
# Long-chain-fatty-acid--AMP ligase FadD28 (Mycobacterium tuberculosis (strain ATCC 25618 / H37Rv)), sequence (P9WQ59 whole entry, looked up): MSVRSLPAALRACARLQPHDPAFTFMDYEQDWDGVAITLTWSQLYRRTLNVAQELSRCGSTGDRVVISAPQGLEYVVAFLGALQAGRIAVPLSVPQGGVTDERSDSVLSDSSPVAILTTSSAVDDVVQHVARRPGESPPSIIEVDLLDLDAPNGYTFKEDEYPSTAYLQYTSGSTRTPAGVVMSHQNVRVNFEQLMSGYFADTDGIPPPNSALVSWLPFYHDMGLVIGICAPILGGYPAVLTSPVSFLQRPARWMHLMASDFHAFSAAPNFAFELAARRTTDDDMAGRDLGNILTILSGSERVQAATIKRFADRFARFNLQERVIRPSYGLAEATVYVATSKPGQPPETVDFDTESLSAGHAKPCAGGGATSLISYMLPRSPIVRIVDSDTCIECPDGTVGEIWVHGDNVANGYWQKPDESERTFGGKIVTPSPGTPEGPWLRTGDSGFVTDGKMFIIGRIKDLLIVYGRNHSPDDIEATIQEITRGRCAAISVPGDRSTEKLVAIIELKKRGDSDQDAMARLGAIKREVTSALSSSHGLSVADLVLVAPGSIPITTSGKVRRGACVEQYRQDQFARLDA
row,Structure (SMILES),outcome
1,O=C(CNC(=O)c1nc[nH]c1C(=O)NCC(=O)OCc1ccccc1)OCc1ccccc1,inactive
2,COc1ccc(OC)c2[nH]c(=O)c(CCNS(=O)(=O)c3ccc(Cl)cc3)cc12,inactive
3,Cc1cccc(C(=O)NCC(=O)OCc2nc(N)nc(Nc3ccccc3C)n2)c1,inactive
4,O=C(O)CCCc1nc(-c2ccccc2)no1,inactive
5,CCOc1cc(/C=C2\N=C(SC)SC2=O)cc([N+](=O)[O-])c1OC(C)=O,inactive
6,CCC(C)OC(=O)C1=C(C)NC(=O)CC1c1ccccc1OC (stereo not given),inactive
7,Cc1ccc(/C=C/C(=O)C2C(=O)c3ccccc3C2=O)cc1,inactive
8,Cc1noc(C)c1C(=O)NCc1ccccc1Br,inactive
9,O=C(NNC1CC(=O)N(c2ccc(Br)cc2)C1=O)c1cccnc1 (stereo not given),inactive
10,O=C(O)c1ccc(N=C2SCC(=O)N2Cc2ccccc2)cc1,inactive
11,O=C1CC(C(=O)Nc2ccc(Br)cc2)S/C(=N\N=C\c2ccco2)N1 (stereo not given),inactive
12,CN(C)S(=O)(=O)c1cc(NC(=O)CSc2ncc(C(F)(F)F)cc2Cl)ccc1Cl,inactive
13,COc1cccc(NC(=S)/C(=C(\[O-])c2cc(C)n(-c3ccccc3F)c2C)[n+]2ccc(N(C)C)cc2)c1,inactive
14,O=C(c1cc2cc(Cl)ccc2[nH]1)N1CCCCC1,inactive
15,C/C(=N\N=C(/N)SC1CC(=O)N(c2ccc(Br)cc2)C1=O)c1cccs1 (stereo not given),inactive
16,CCN(CC)c1ccc(/C=N/NC(=O)Cc2cccs2)c(O)c1,inactive
17,C[C@H](CO)N1C[C@H](C)[C@H](CN(C)S(=O)(=O)c2cccs2)Oc2ccc(NC(=O)Nc3ccc4c(c3)OCO4)cc2CC1=O,inactive
18,Cc1ccc(-n2ncc3c(=O)[nH]c(SCC(=O)N4CC(=O)Nc5ccccc54)nc32)cc1,inactive
19,O=C(Cc1ccccc1[N+](=O)[O-])OCC(=O)c1c[nH]c2ccccc12,inactive
20,COc1ccc(S(=O)(=O)NCC2CCCN(Cc3cn(C)nc3C)C2)cc1 (stereo not given),inactive
21,O=C(Cn1cc2c(n1)CCCC2)Nc1cc(-c2cccc(Cl)c2)no1,inactive
22,CCCCOc1[nH]c2nc(-c3ccco3)n(Cc3ccco3)c(=N)c2c1C#N,inactive
23,COc1ccc(-c2nc3ccccc3c(=O)n2CCCN2CCOCC2)cc1,inactive
24,COC(=O)c1sc(NC(C)=O)c(C(=O)OC)c1C,inactive
25,O=C1NN(c2ccc(Cl)c(Cl)c2)C(=O)/C1=C/c1ccc(-c2ccccc2C(=O)O)o1,inactive
26,O=[N+]([O-])c1ccc2[nH]c(=S)sc2c1,inactive
27,Clc1cccc(/C=N/N2CCN(Cc3ccccc3)CC2)c1,inactive

row,Structure (SMILES),outcome
1,O=C(Nc1cnc2sccn2c1=O)c1ccccc1Cl,inactive
2,CC1=NN(c2ccc([N+](=O)[O-])cc2)C(=O)C1,inactive
3,Cc1ccc(-n2nnnc2SCC(=O)Nc2nc(-c3ccc(F)cc3)cs2)cc1C,inactive
4,COc1ccccc1CO/N=C/NC(=O)c1c(OC)ccnc1Oc1ccc(F)cc1,inactive
5,COCCNC(=O)C1CC(=O)N(c2ccc(OC)cc2)C1c1ccc(OC)cc1 (stereo not given),inactive
6,CCCOC(=O)c1ccc(NC(=O)c2cc(OC)c(OC)c(OC)c2Br)cc1,inactive
7,Cc1cccc(NC(=O)CN2C(=O)N/C(=C/c3ccc(C)s3)C2=O)c1,inactive
8,COc1ccc(/C=C2/NC(=O)N(CC(=O)Nc3cccc(C)c3)C2=O)cc1O,inactive
9,CCOc1cc(C2NC(=O)NC(C)=C2C(=O)OCC2CCCCC2)ccc1O (stereo not given),inactive
10,CC(C)NC(=O)N1CCC(n2nccc2NC(=O)CCOc2ccccc2)CC1,inactive
11,O=C1NC(=S)S/C1=C\c1cc2ccccc2nc1N1CCCCC1,inactive
12,COc1ccc(/C=C2/C(=O)N(Cc3ccco3)C(=O)N(C(C)C)C2=O)cc1,inactive
13,CC1CC(C)CN(CCCNC(=O)Cn2cccc2C(=O)c2ccccc2)C1 (stereo not given),inactive
14,CC(=O)c1ccc(C(=O)N2CCCC(Nc3ccccc3)C2)s1 (stereo not given),inactive
15,O=C(c1ccc2nc(Cc3cccc(Cl)c3)oc2c1)N1CCC(O)CC1,inactive
16,CCOC(=O)Nc1cc(N)ncn1,inactive
17,COc1ccc(CCNC(=O)C(=O)NCCCN2CCOCC2)cc1,inactive
18,CCN(CC)c1ccc(/C=c2\sc3nnc(-c4ccccc4Cl)n3c2=O)cc1,inactive
19,Cc1ccc(S(=O)(=O)N2CCC(NC(=O)c3cccc(F)c3)CC2)cc1,inactive
20,CCC1(C)Cc2ccccc2-c2nc(NCCO)[nH]c(=O)c21 (stereo not given),inactive
21,COCC(=O)/C=C1\Sc2ccccc2N1C,inactive
22,O=Cc1ccc(C(=O)OCC(=O)NC(=O)Nc2ccccc2F)cc1,inactive
23,COc1cccc(-c2nc3ccc(C(=O)NC(C)Cc4cccnc4)cc3o2)c1 (stereo not given),inactive
24,Cc1ccc(OCC(=O)Nc2ccncc2)cc1,inactive
25,Cc1ccc2nc(SCC(=O)Nc3ccc(C(N)=O)cc3)[nH]c2c1,inactive
26,O=S(=O)(c1ccc(N2CCC(c3ccc(Cl)cc3)=N2)cc1)N(CCO)CCO,inactive
27,Cc1noc(NS(=O)(=O)c2ccc(NC(=O)/C=C/c3ccc(Br)cc3)cc2)c1C,inactive

row,Structure (SMILES),outcome
1,NC(N)=NS(=O)(=O)c1ccc(NC(=S)NC(=O)/C=C/c2ccc(F)cc2)cc1,inactive
2,CCOc1ccc(N(C(C)C(=O)Nc2cccnc2)S(C)(=O)=O)cc1 (stereo not given),inactive
3,COc1ccc(C2=NOC(C)(c3nnc(-c4ccccc4)o3)C2)cc1 (stereo not given),inactive
4,Cc1cc(-c2ccc(C)c(S(=O)(=O)Nc3ccc(S(N)(=O)=O)cc3)c2)on1,inactive
5,O=S(=O)(c1ccc(Nc2ccc(-c3ccc4c(c3)OCCO4)nn2)cc1)N1CCCC1,inactive
6,Cc1ccccc1C(=O)OCCN(C)Cc1ccccc1,inactive
7,CC(C)(C)c1ccc(OCCC(=O)Nc2cccc(S(=O)(=O)N3CCCC3)c2)cc1,inactive
8,COC(=O)C1=C(C)N(CCc2c[nH]c3ccccc23)C(=O)C1,inactive
9,COC(=O)c1cn(NC(=O)c2ccc([N+](=O)[O-])c(C)c2)c(=O)c2ccccc12,inactive
10,N#CC(=C=[N-])C1=C(C#N)C(c2ccccc2F)C([n+]2ccccc2)C(O)(C2CC2)N1 (stereo not given),inactive
11,COc1ccccc1C/C(N)=N/OC(=O)c1cccs1,inactive
12,COc1ccc(OC)c(NC(=O)CN2C(=O)C(C)N(c3ccc(C)cc3)C2=O)c1 (stereo not given),inactive
13,Cc1ccc(S(=O)(=O)Nc2cccc3c2O[C@@H](CN(C)C(=O)Nc2ccc4c(c2)OCO4)[C@H](C)CN([C@@H](C)CO)C3=O)cc1,inactive
14,CCCc1cc(=O)[nH]c(SCc2ccc(C#N)cc2)n1,inactive
15,COc1ccccc1-c1cnc(C(O)c2cc(C)c(OC)c(C)c2)[nH]1 (stereo not given),inactive
16,O=C(NNC(=O)C1CC1)Nc1ccc(Cl)cc1,inactive
17,O=C(NCCN1CCN(c2ccccc2F)CC1)c1cccn2c(=O)c3ccccc3nc12,inactive
18,CCOc1ccc(OCCNC2CCCC2)cc1,inactive
19,CC(C)(C)C1CCc2c(sc(NC(=O)C3CCCO3)c2C(N)=O)C1 (stereo not given),inactive
20,O=C(O)Cn1c(CCS(=O)(=O)c2ccc(Br)cc2)nc2ccccc21,inactive
21,COc1ccc(-c2cc(C(F)(F)F)c3c(=O)n(-c4ccccc4)[nH]c3n2)cc1,inactive
22,O=C(CSc1ccc(Cl)cc1)NC1=NN(c2ccccc2)C(=O)C1,inactive
23,C[C@@H]1CN([C@H](C)CO)C(=O)c2cc(NC(=O)Nc3ccc(C(F)(F)F)cc3)ccc2O[C@H]1CN(C)S(=O)(=O)c1ccccc1,inactive
24,N#CCCN(CCC#N)C(=O)C1c2ccccc2Oc2ccccc21,inactive
25,CCCCCCn1cc(C(=O)O)c(=O)c2cc(F)c(N3CCN(C)CC3)cc21,inactive
26,O=C(NNC(=O)C1CC=CCC1)c1ccccc1Cl (stereo not given),inactive
27,COc1ccc(CCNC(=O)CSc2nc3[nH]ncc3c(=O)n2-c2ccc(Cl)cc2Cl)cc1OC,inactive

row,Structure (SMILES),outcome
1,O=C(CSc1nnc(CNc2ccc(Cl)cc2)o1)Nc1nc2c(s1)CCCC2,inactive
2,COCC(C)N=Cc1c(O)[nH]c2ccccc12 (stereo not given),inactive
3,CC1=C(C(=O)OCCCBr)C(c2ccc3c(c2)OCO3)NC(=O)N1 (stereo not given),inactive
4,CN1CC(C(=O)c2ccc(Cl)cc2)C(c2ccc(N(C)C)cc2)C1 (stereo not given),inactive
5,CC(=O)Oc1ccc(-c2nc(-c3cccnc3)no2)cc1,inactive
6,COc1ncnc(-c2ccccc2)c1-c1ccccc1,inactive
7,COCC(=O)Nc1ccc(Br)cc1C,inactive
8,O=C(CN1C(=O)/C(=C/c2ccco2)SC1=S)NC1CCS(=O)(=O)C1 (stereo not given),inactive
9,COc1ccc(/C=C2\SC(=O)N(CC(=O)Nc3ccccc3O)C2=O)cc1OC,inactive
10,COc1cc(/C=N/n2c(COc3ccccc3)n[nH]c2=S)cc(OC)c1OC(C)=O,inactive
11,COc1ccc(C(=O)Nc2ccncc2)cc1OC,inactive
12,O=C(NCCS(=O)(=O)N1CCN(c2cccc(Cl)c2)CC1)c1cc(=O)c2ccccc2o1,inactive
13,COc1cc2cc(C(N)=O)c(N)nc2cc1OC,inactive
14,Cc1nc(-c2cccs2)ccc1C(=O)O,inactive
15,COCCCNC(=S)N/N=C/c1cccc(OC)c1O,inactive
16,O=[N+]([O-])c1cccc(/C=N/n2c(C3CCCCC3)n[nH]c2=S)c1,inactive
17,CC1CCN(S(=O)(=O)c2ccc(C(=O)Nc3nnc(C4=COCCO4)o3)cc2)CC1,inactive
18,O=C(COC(=O)c1cccc(S(=O)(=O)N2CCCC2)c1)Nc1cccc(Br)c1,inactive
19,CCN(CC)S(=O)(=O)c1ccc(NC(=O)COC(=O)c2ccc(Br)o2)cc1,inactive
20,O=C(CSc1nnnn1-c1ccccc1)Nc1nsc(-c2ccc(Cl)cc2)n1,inactive
21,Cc1cc(S(=O)(=O)N(Cc2cccs2)Cc2ccccc2F)ccc1-n1cnnn1,inactive
22,CCNS(=O)(=O)c1cc(OC)c(Cl)cc1OC,inactive
23,O=C(Nc1nc(COc2ccccc2)cs1)c1ccccc1F,inactive
24,COc1ccc(CNC(=O)CN(Cc2ccc(OC)cc2)C(=O)CCC(=O)Nc2nccs2)cc1,inactive
